Measured values: PubChem BioAssay (NCI)
The panel holds about 83,000 compounds, 20% with a hit somewhere; the sample as a whole holds those more often.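 Cells were grown in 96-well plates and exposed to the test compound at a single concentration for 48 hours; results are reported as percent growth, with values below 10 considered active.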 A number with no mark means an inactive call. Calls of active or inactive are those of the source.

Columns and labels:
Assay in all cases: NCI-60 one-dose screen, 48 h (100 = growth as untreated, 0 = no growth, -100 = all killed)
Details in all cases: 10 µM unless noted
[1] = test system: MOLT-4 leukemia
[2] = test system: SR leukemia
[3] = test system: RPMI-8226 leukemia
[4] = test system: OVCAR-8 ovarian
[5] = test system: OVCAR-5 ovarian
[6] = test system: OVCAR-4 ovarian
[7] = test system: SK-OV-3 ovarian
[8] = test system: IGROV1 ovarian
[9] = test system: OVCAR-3 ovarian
[10] = test system: HS 578T breast

COc1ccc(/C=C\c2cc(OC)c(OC)c(OC)c2)cc1OCC(=O)Nc1nc2ccc(OC(F)(F)F)cc2s1
growth [1]: 13.2% | growth [2]: 31.5% | growth [3]: 22.8% | growth [4]: 43.2% | growth [5]: 112% | growth [6]: 64.4% | growth [7]: 48.4% | growth [8]: 30.3% | growth [9]: -30.7% (active) | growth [10]: 12.5%

COc1ccc2c(c1)c(-c1nc(-c3cn(C)c4ncccc34)cs1)cn2CCCCN1CCCCC1
growth [1]: -65% (active) | growth [2]: -54.3% (active) | growth [3]: -42% (active) | growth [4]: -65.2% (active) | growth [5]: -69.2% (active) | growth [6]: -6.02% (active) | growth [7]: 38.5% | growth [8]: -62.5% (active) | growth [9]: -78.4% (active) | growth [10]: 58.3%

Nc1ccc(-c2nc3cc(F)ccc3[se]2)cc1F
growth [1]: 63.5% | growth [2]: 15.5% | growth [3]: 63.2% | growth [4]: 92.3% | growth [5]: 47.9% | growth [6]: 65.8% | growth [7]: 55.1% | growth [8]: 38.7% | growth [9]: 81% | growth [10]: 103%

CN(C)C(=O)Oc1ccc(Br)cc1
growth [1]: 102% | growth [2]: 100% | growth [3]: 106% | growth [4]: 106% | growth [5]: 106% | growth [6]: 97.7% | growth [7]: 95.8% | growth [8]: 96.7% | growth [9]: 106% | growth [10]: 115%

C=CCc1cc2c(cc1OCC)OCO2
growth [1]: 113% | growth [2]: 126% | growth [3]: 112% | growth [4]: 103% | growth [5]: 95.7% | growth [6]: 108% | growth [7]: 80.3% | growth [8]: 121% | growth [9]: 107% | growth [10]: 93.2%

COc1ccc(C/C(C)=C(\c2ccc(OCCN3CCOCC3)cc2)c2ccc(OC(=O)Cc3ccccc3)cc2)cc1
growth [1]: -14.5% (active) | growth [2]: -38.2% (active) | growth [3]: -42.4% (active) | growth [4]: -1.48% (active) | growth [5]: 3.16% (active) | growth [6]: 4% (active) | growth [7]: 0.737% (active) | growth [8]: 1.9% (active) | growth [9]: -93.4% (active) | growth [10]: -42.1% (active)

CCCCN1CCCC[C@@H]1C(=O)N[C@H](C(=O)N(C)[C@H](CCc1nc(C(=O)N[C@@H](Cc2ccccc2)C[C@H](C)C(=O)OC)cs1)C(C)C)[C@@H](C)CC
growth [1]: 34.7% | growth [2]: 8% (active) | growth [3]: 28.6% | growth [4]: 80.9% | growth [5]: 101% | growth [6]: 56.9% | growth [7]: 49.9% | growth [8]: 48.9% | growth [9]: 13.8% | growth [10]: 76%

COC(=O)[C@@H](C)C[C@H](Cc1ccccc1)NC(=O)c1nc([C@@H](C[C@H](C(C)C)N(C)C(=O)[C@@H](NC(=O)[C@H]2CCCCN2C)C(C)C)OC(C)=O)sc1C
growth [1]: 11.1% | growth [2]: 4.24% (active) | growth [3]: 18.2% | growth [4]: 15% | growth [5]: 41.4% | growth [6]: 50.6% | growth [7]: 29.9% | growth [8]: 22.7% | growth [9]: -37.8% (active) | growth [10]: 13.7%

CC[C@H](C)[C@@H]1OC(=O)C(C)(C)[C@H](O)[C@H](Cc2ccccc2)OC(=O)[C@H](C(C)C)OC(=O)[C@@H](NC(=O)c2cccc(NC=O)c2O)[C@@H](C)OC1=O
growth [1]: 37.7% | growth [2]: 43.3% | growth [3]: 29% | growth [4]: 51.3% | growth [5]: 103% | growth [6]: 28.7% | growth [7]: 60.7% | growth [8]: 53.6% | growth [9]: 48.2% | growth [10]: 73.4%

CCC(CC)CC1(C)CC2(C)CCOC2OO1 (stereo not given)
growth [1]: 113% | growth [2]: 113% | growth [3]: 103% | growth [4]: 102% | growth [5]: 113% | growth [6]: 95.4% | growth [7]: 111% | growth [8]: 114% | growth [9]: 115% | growth [10]: 92.6%

CCCC[C@H](NC(=O)[C@H]1CCCN1C)C(=O)N(C)[C@H](C[C@@H](OC(C)=O)c1nc(C(=O)N[C@@H](Cc2ccccc2)C[C@H](C)C(=O)OCC)cs1)C(C)C
growth [1]: 14.5% | growth [2]: 6.28% (active) | growth [3]: 16.6% | growth [4]: 20% | growth [5]: 32.7% | growth [6]: 66.5% | growth [7]: 17.2% | growth [8]: 29.7% | growth [9]: 8.32% (active) | growth [10]: 12.6%

O[C@H](CN1CC1)[C@@H](O)CN1CC1
growth [1]: 32.8% | growth [2]: 16.9% | growth [3]: 88% | growth [4]: 55% | growth [5]: 103% | growth [6]: 93.1% | growth [7]: 49.5% | growth [8]: 93.9% | growth [9]: 101% | growth [10]: 97.1%

CCC(=O)Nc1ccc(Cl)c(Cl)c1
growth [1]: 97.9% | growth [2]: 95.5% | growth [3]: 106% | growth [4]: 100% | growth [5]: 92.9% | growth [6]: 118% | growth [7]: 104% | growth [8]: 104% | growth [9]: 107% | growth [10]: 110%

CC[C@]12C=CCN3CC[C@@]4(c5ccc(OC)cc5N(C)[C@H]4[C@@](O)(C(=O)OC)[C@@H]1OC(=O)CCCC[P+](c1ccccc1)(c1ccccc1)c1ccccc1)[C@@H]32
growth [1]: 5.66% (active) | growth [2]: 17.9% | growth [3]: 15.4% | growth [4]: 18.6% | growth [5]: 23.8% | growth [6]: 5.22% (active) | growth [7]: -2.96% (active) | growth [8]: -36.4% (active) | growth [9]: -0.293% (active) | growth [10]: 9.79% (active)

COc1cc2c(=O)n(C3CCCCCCC3)c3c4cc[nH]c4ncc3c2cc1OC
growth [1]: 40.6% | growth [2]: 17.4% | growth [3]: 50.1% | growth [4]: 43.7% | growth [5]: 79.3% | growth [6]: -9.58% (active) | growth [7]: 36.5% | growth [8]: 48.4% | growth [9]: 36.8% | growth [10]: 2.28% (active)

CC(C)OC(=O)[C@H](C)NP(=O)(Oc1ccccc1)C1CCCN(O)C1=O (stereo not given in full)
growth [1]: 93.7% | growth [2]: 89.6% | growth [3]: 101% | growth [4]: 106% | growth [5]: 91.7% | growth [6]: 107% | growth [7]: 122% | growth [8]: 90.6% | growth [9]: 99.4% | growth [10]: 92%

COc1ccc2c(c1)c(-c1nc(-c3c[nH]c4ncccc34)cs1)cn2CCCCN1CCCCC1
growth [1]: -60.3% (active) | growth [2]: -57.6% (active) | growth [3]: -43.6% (active) | growth [4]: -67.6% (active) | growth [5]: -15.7% (active) | growth [6]: -13.3% (active) | growth [7]: -61.5% (active) | growth [8]: -62.1% (active) | growth [9]: -71.4% (active) | growth [10]: -23.3% (active)

O=C(O)C(O)C(O)C1[O][Sb]([c]2ccc([N+](=O)[O-])cc2)[O]C1CO (stereo not given)
growth [1]: 98.2% | growth [2]: 102% | growth [3]: 99.2% | growth [4]: 105% | growth [5]: 103% | growth [6]: 112% | growth [7]: 129% | growth [8]: 111% | growth [9]: 114% | growth [10]: 93.8%

C[C@]12CCc3sc(-c4ccccc4O)nc3C1=CC[C@@H]1[C@@H]2CC[C@]2(C)C(=O)CC[C@@H]12
growth [1]: 94.7% | growth [2]: 109% | growth [3]: 107% | growth [4]: 105% | growth [5]: 104% | growth [6]: 108% | growth [7]: 102% | growth [8]: 103% | growth [9]: 104% | growth [10]: 105%

COC1CC2c3ccccc3C1C(C)=[N+]2C (stereo not given)
growth [1]: 101% | growth [2]: 105% | growth [3]: 75.3% | growth [4]: 96.6% | growth [5]: 93.8% | growth [6]: 83.7% | growth [7]: 105% | growth [8]: 92.5% | growth [9]: 102% | growth [10]: 105%

CCOC(=O)[C@@H](C)C[C@H](Cc1ccccc1)NC(=O)c1csc([C@@H](C[C@H](C(C)C)N(C)C(=O)[C@H](CCC(C)C)NC(=O)[C@H]2CCCCN2C)OC(C)=O)n1
growth [1]: 10.3% | growth [2]: 4.32% (active) | growth [3]: 12.6% | growth [4]: 18% | growth [5]: 28.2% | growth [6]: 48.2% | growth [7]: 2.1% (active) | growth [8]: 26.1% | growth [9]: -1.34% (active) | growth [10]: 5.53% (active)

COc1cc(C=C2c3ccccc3C(=O)c3ccccc32)ccc1OCCCCOc1cc2c(cc1OC)C(=O)N1CCCC1C=N2 (stereo not given)
growth [1]: -53.2% (active) | growth [2]: -84.7% (active) | growth [3]: -10% (active) | growth [4]: -30.4% (active) | growth [5]: -61.3% (active) | growth [6]: -41.1% (active) | growth [7]: -52.4% (active) | growth [8]: -85% (active) | growth [9]: -75.2% (active) | growth [10]: -25.9% (active)

CC[S][Hg][Cl]
growth [1]: 109% | growth [2]: 98.1% | growth [3]: 114% | growth [4]: 102% | growth [5]: 116% | growth [6]: 122% | growth [7]: 110% | growth [8]: 112% | growth [9]: 109% | growth [10]: 106%

C=C1[C@@H](C)[C@H]2[C@H](Cc3ccccc3)NC(=O)[C@]23[C@@H](O)/C=C/[C@@](C)(O)C(=O)[C@@H](C)C/C=C/[C@H]3[C@@H]1O
growth [1]: 61.5% | growth [2]: 64.3% | growth [3]: 68.4% | growth [4]: 69.3% | growth [5]: 38.1% | growth [6]: 53.7% | growth [7]: 38.1% | growth [8]: 70.5% | growth [9]: 46.2% | growth [10]: -11.7% (active)

O=P(Oc1ccc(Cl)cc1)(N1CC1)N1CC1
growth [1]: 84.8% | growth [2]: 77.8% | growth [3]: 88.6% | growth [4]: 89.3% | growth [5]: 117% | growth [6]: 97.3% | growth [7]: 104% | growth [8]: 89.1% | growth [9]: 109% | growth [10]: 103%

CN[C@]1(c2ccccc2Cl)CCCC[C@H]1NCCCN1CCN(C)CC1
growth [1]: 98.8% | growth [2]: 111% | growth [3]: 97.3% | growth [4]: 97.2% | growth [5]: 104% | growth [6]: 101% | growth [7]: 105% | growth [8]: 103% | growth [9]: 102% | growth [10]: 94.1%
